Reference: the supplement of paper PMC6089552
About 300 (9.4%) of roughly 3,200 compounds showed activity. This excerpt belongs to a sample that is enriched for actives.

System: A673/TR/shEF
Assay: cell viability (LOESS-normalised, relative to median of negative controls) (log2 ratio); higher = more viable cells (less compound effect), active = hit call of the paper (over 3 MAD below the median)
Conditions: treatment time: 72 h
Method in brief: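 A673/TR/shEF Ewing sarcoma cells (1,500 per well, 384-well plates) were grown with or without doxycycline to induce EWS-FLI1 shRNA knockdown, starting 24 h before compounds. Library compounds at two or more concentrations, with DMSO controls, were added for three days. Cell viability was read by CellTiter-Glo luminescence on an Envision reader, then LOESS-corrected per plate, divided by the median of negative controls and log2-transformed. Hits were wells at least three median absolute deviations from the median of all screened wells.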

[1] = 0.25 µM, library screen: screen2, EWS-FLI1 expression: high (no doxycycline)
[2] = 0.25 µM, library screen: screen2, EWS-FLI1 expression: low (doxycycline-induced shRNA knockdown)
[3] = 2.5 µM, library screen: screen2, EWS-FLI1 expression: high (no doxycycline)
[4] = 2.5 µM, library screen: screen2, EWS-FLI1 expression: low (doxycycline-induced shRNA knockdown)
[5] = 0.25 µM, library screen: screen1, EWS-FLI1 expression: high (no doxycycline)
[6] = 0.25 µM, library screen: screen1, EWS-FLI1 expression: low (doxycycline-induced shRNA knockdown)
[7] = 2.5 µM, library screen: screen1, EWS-FLI1 expression: high (no doxycycline)
[8] = 2.5 µM, library screen: screen1, EWS-FLI1 expression: low (doxycycline-induced shRNA knockdown)
[9] = 0.103 µM, library screen: screen3, EWS-FLI1 expression: high (no doxycycline)
[10] = 0.103 µM, library screen: screen3, EWS-FLI1 expression: low (doxycycline-induced shRNA knockdown)
[11] = 0.308 µM, library screen: screen3, EWS-FLI1 expression: high (no doxycycline)
[12] = 0.308 µM, library screen: screen3, EWS-FLI1 expression: low (doxycycline-induced shRNA knockdown)
[13] = 0.926 µM, library screen: screen3, EWS-FLI1 expression: high (no doxycycline)
[14] = 0.926 µM, library screen: screen3, EWS-FLI1 expression: low (doxycycline-induced shRNA knockdown)
[15] = 2.8 µM, library screen: screen3, EWS-FLI1 expression: high (no doxycycline)
[16] = 2.8 µM, library screen: screen3, EWS-FLI1 expression: low (doxycycline-induced shRNA knockdown)
[17] = 8.3 µM, library screen: screen3, EWS-FLI1 expression: high (no doxycycline)
[18] = 8.3 µM, library screen: screen3, EWS-FLI1 expression: low (doxycycline-induced shRNA knockdown)
[19] = 25 µM, library screen: screen3, EWS-FLI1 expression: high (no doxycycline)
[20] = 25 µM, library screen: screen3, EWS-FLI1 expression: low (doxycycline-induced shRNA knockdown)

Measured: cell viability (log2)

COc1cc(OC)cc(C(CNc2ncnc3c2ncn3C2O[C@H](CO)[C@@H](O)[C@H]2O)c2ccccc2C)c1 (stereo partly specified)
inactive: [1] 0.151 | [2] 0.0311 | [3] 0.147 | [4] 0.121

C#CCCCCCCCCCCC[C@@H](O)C[C@@H](O)COC(C)=O
inactive: [5] 0.145 | [6] 0.0417 | [7] 0.08 | [8] 0.0325

COc1ccc(CN2CCN(Cc3ccccc3C(F)(F)F)CC2)c(OC)c1OC
inactive: [5] -0.00682 | [6] 0.0327 | [7] 0.087 | [8] 0.144

CC=C(C)C(=O)OC1Cc2c(ccc3ccc(=O)oc23)OC1(C)C (stereo unspecified)
inactive: [5] 0.052 | [6] 0.0529 | [7] 0.186 | [8] 0.0456

CCCCCCCCCCCCCCCCCCOCC(O)CO (stereo unspecified)
inactive: [5] 0.0496 | [6] 0.117 | [7] 0.142 | [8] 0.0249

COc1ccc2c(c1)OC[C@@H](Cc1ccc(OC)c(OC)c1)C2=O
inactive: [5] -0.018 | [6] 0.0264 | [7] 0.11 | [8] 0.0741

COc1ccc2c(c1)OCC(Cc1ccc(OC)c(OC(C)=O)c1)C2=O (stereo unspecified)
active: [7] -0.246
inactive: [5] 0.0793 | [6] -0.0163 | [8] -0.0188

COc1ccc2c(c1)OC[C@@H](Cc1ccc(OC)c(OC)c1)[C@@H]2O
inactive: [5] 0.137 | [6] -0.0181 | [7] 0.209 | [8] 0.0843

Oc1cc(O)c2c(c1)O[C@H](c1cc(O)c(O)c(O)c1)[C@H](O)[C@H]2c1c(O)cc(O)c2c1O[C@H](c1cc(O)c(O)c(O)c1)[C@H](O)[C@H]2c1c(O)cc(O)c2c1O[C@H](c1cc(O)c(O)c(O)c1)[C@H](O)C2
inactive: [5] -0.0224 | [6] 0.066 | [7] 0.107 | [8] 0.0716

OC[C@H]1O[C@@H](O[C@H]2[C@H](O)[C@@H](O)C(O)O[C@@H]2CO)[C@H](O)[C@@H](O)[C@@H]1O (stereo partly specified)
inactive: [5] -0.0294 | [6] 0.0659 | [7] 0.116 | [8] 0.0995

Nc1ncnc2c1ncn2[C@@H]1O[C@H](COP(=O)(O)O)[C@@H](O)[C@H]1O
inactive: [5] 0.101 | [6] -0.0633 | [7] 0.171 | [8] 0.117

CC(C)(C)C(=O)OCOP(=O)(COCCn1cnc2c(N)ncnc21)OCOC(=O)C(C)(C)C
active: [15] -0.371 | [17] -0.686 | [19] -1.44 | [20] -0.304
inactive: [9] -0.0455 | [10] 0.0657 | [11] -0.0326 | [12] 0.0345 | [13] -0.105 | [14] -0.0287 | [16] -0.0209 | [18] -0.0516

C[C@H](Cn1cnc2c(N)ncnc21)OCP(=O)(O)O
inactive: [9] 0.0857 | [10] 0.09 | [1] 0.128 | [2] 0.113 | [11] 0.00908 | [12] 0.0155 | [13] 0.0338 | [14] 0.0939 | [3] 0.189 | [4] 0.0365 | [15] 0.0533 | [16] 0.0269 | [17] -0.0007 | [18] 0.0852 | [19] 0.0436 | [20] 0.126

CC1CCC(O)C/C1=C/C=C1\CCCC2(C)C1CCC2C(C)/C=C/C(C)C(C)C (stereo unspecified)
inactive: [5] 0.0469 | [6] 0.0169 | [7] 0.0774 | [8] 0.0401

COc1cc(C2NC(=O)NC(C)=C2C(=O)Nc2cccc(Cl)c2)cc(OC)c1OC (stereo unspecified)
inactive: [5] 0.0796 | [6] 0.0843 | [7] 0.0754 | [8] -0.0585

O[Si](CCCN1CCCCC1)(c1ccc(F)cc1)C1CCCCC1 (stereo unspecified)
inactive: [1] 0.132 | [2] 0.0854 | [3] 0.109 | [4] 0.178

Cc1c(NC(=O)Nc2ccc3ccccc3c2)c(=O)n(-c2ccccc2)n1C
inactive: [5] 0.0897 | [6] 0.113 | [7] 0.056 | [8] 0.16

Cc1nc2ccccn2c(=O)c1CCN1CCC(C(=O)c2ccc(F)cc2)CC1
inactive: [5] 0.119 | [6] 0.184 | [1] 0.229 | [2] 0.127 | [7] 0.124 | [8] 0.101 | [3] 0.243 | [4] 0.107
